Source: PubChem BioAssay (Tox21)
Inconclusive results are not listed. Calls of active or inactive are those of the source. Unless noted, the call rests on the fitted dose curve; in most records, active means well fitted curve in the direction sought with a large enough effect in the repeat runs; inconclusive means weak or mixed curves; inactive means no such curve, though single readings can be large; an effect the other way counts as inactive or inconclusive.

Legend:
[1] = qHTS assay to identify small molecule agonists of the sonic hedgehog signaling (Shh) pathway (AID 1259368; calls by dose curve;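 further: NIH/3T3-derived 3T3Gli1-Luc cells carrying a stable Gli1-driven firefly luciferase reporter; series mostly up to about 92 µM; nearly all actives have a fitted effect of over 15% in size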)
In short: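 Stable NIH/3T3 Gli1-Luc reporter clone; 24 hr cpd exposure after a 4 hr settling period; luminescence endpoint.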

[2] = qHTS assay to identify small molecule antagonists of the sonic hedgehog signaling (Shh) pathway (AID 1259369; calls by dose curve; further: nearly all actives have a fitted effect of over 45% in size)
In short: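 Gli1 transcriptional reporter (firefly Luc) in NIH/3T3 background, conditioned-medium activated. 24hr exposure, luminescence endpoint.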

[3] = biological target: Estrogen receptor beta (Homo sapiens) (UniProt Q92731); assay: qHTS assay to identify small molecule antagonists of the estrogen receptor beta (ER-beta) signaling pathway (AID 1259378; active means well fitted inhibition curve with a large enough effect in the signal ratio in the repeat runs, not every such curve was filed as active; the % refers to the signal ratio)
In short: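 ER-beta-UAS-bla HEK293T (GripTite) cells in 2% charcoal-stripped FBS medium were preincubated 6 hr at 37C, dosed with compound, then stimulated with 1 nM E2 (final) for 16 hr; beta-lactamase reporter read by B/G FRET fluorescence after 2 hr substrate loading.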

[4] = qHTS assay to identify small molecule agonists of the androgen receptor (AR) signaling pathway in the presence of an antagonist - cell viability counter screen (AID 1259379);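 further: MDA-kb2 human breast cancer cells carrying an MMTV luciferase reporter; series mostly up to about 92 µM; nearly all actives have a fitted effect of over 25% in size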
In short: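 Counter screen for cell viability run in parallel with the AR agonist-mode luciferase assay. MDA-kb2 cells were co-treated with nilutamide (3.0uM final) and compounds, then incubated 16 hr at 37C, and CellTiter-Fluor fluorescence was measured.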

[5] = qHTS assay to identify small molecule agonists of the estrogen receptor beta (ER-beta) signaling pathway - cell viability counter screen (AID 1259380); further: nearly all actives have a fitted effect of over 30% in size
In short: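 In this qHTS counter screen, HEK293T cells carrying an ER-beta/UAS beta-lactamase reporter, grown in 2% charcoal-stripped FBS, received compound for 16 hr; ATP-based CellTiter-Glo luminescence was then read after 30 min at room temperature.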

[6] = qHTS assay to identify small molecule antagonists of the estrogen receptor beta (ER-beta) signaling pathway - cell viability counter screen (AID 1259382); further: series mostly up to about 92 µM; nearly all actives have a fitted effect of over 55% in size
In short: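 HEK293T ER-beta-UAS-bla, 2% charcoal-stripped FBS; compounds + 1nM E2 16 hr 37C; CellTiter-Glo luminescence, 30 min RT.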

[7] = biological target: Estrogen receptor (Homo sapiens) (UniProt P03372); assay: qHTS assay to identify small molecule agonists of the estrogen receptor alpha (ER-alpha) signaling pathway in the presence of an antagonist (AID 1259383; calls by dose curve; further: top concentration of the series differs between compounds; nearly all actives have a fitted effect of over 15% in size)
In short: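 ER-alpha agonism measured under antagonist challenge: 10.0nM ICI-182,780 (final) plus compound, 15 concentrations, 22hr, VM7Luc4E2 ERE-luciferase cells. Read by luminescence.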

[8] = qHTS assay to identify small molecule agonists or antagonists of the thyroid stimulating hormone receptor (TSHR) signaling pathway - wild type cell line counter screen (AID 1259384; calls by dose curve)
In short: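 Wild-type HEK293 cells were plated 18 h at 37 C/5% CO2, pin-dosed with compound plus Ro20-1724 medium, held 30 min at room temperature, then given cAMP-d2 and anti-cAMP-cryptate; fluorescence was read after 1 h. Fifteen concentrations, triplicate.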

[9] = biological target: Thyrotropin receptor (Homo sapiens) (UniProt P16473); assay: qHTS assay to identify small molecule antagonists of the thyroid stimulating hormone receptor (TSHR) signaling pathway (AID 1259385; calls by dose curve; further: nearly all actives have a fitted effect of over 20% in size)
In short: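 TSHR-HEK293 cells were plated and held 18 h at 37C/5% CO2, then given compound plus Ro20-1724 and stimulated with TSH at 1.5 ng/mL final. After 30 min at room temperature, cAMP was detected with cAMP-d2/anti-cAMP-cryptate (1 h) by fluorescence.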

[10] = biological target: Progesterone receptor (Homo sapiens) (UniProt P06401); assay: qHTS assay to identify small molecule agonists of the progesterone receptor (PR) signaling pathway (AID 1346784; calls by dose curve; further: nearly all actives have a fitted effect of over 30% in size)
In short: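 PR-UAS-bla HEK 293T cells carrying a UAS-driven beta-lactamase reporter were seeded in medium with 2% charcoal-stripped FBS, preincubated 6 hr at 37C, then exposed to compounds in DMSO for 16 hr; agonism was read by LiveBLAzer B/G FRET fluorescence.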

[11] = biological target: Progesterone receptor (Homo sapiens) (UniProt P06401); assay: qHTS assay to identify small molecule antagonists of the progesterone receptor (PR) signaling pathway (AID 1346795; active means well fitted inhibition curve with a large enough effect in the signal ratio in the repeat runs, not every such curve was filed as active; the % refers to the signal ratio)
In short: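 PR-UAS-bla HEK293T cells carrying a UAS-driven beta-lactamase reporter were plated in medium with 2% charcoal-stripped FBS and rested 6 hr at 37C. Compounds were added with 1 nM R5020 (final) for 16 hr, then FRET substrate loaded 2 hr at room temperature.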

[12] = qHTS assay to identify small molecule antagonists of the TGF-beta/Smad signaling pathway - cell viability counter screen (AID 1346824); further: nearly all actives have a fitted effect of over 50% in size
In short: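 SBE-bla HEK 293T cells were plated overnight at 37 C, then given compounds in DMSO plus TGF-beta1 (added as 0.25 ng/mL solution) for 5 hr. After the bla read, CellTiter-Glo was added to the same wells and luminescence read after 30 min at room temperature.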

[13] = qHTS assay to identify small molecule agonists of the TGF-beta/Smad signaling pathway - cell viability counter screen (AID 1346829); further: top concentration of the series differs between compounds; nearly all actives have a fitted effect of over 45% in size
In short: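 HEK 293T SBE-bla line, 5 hr compound exposure at 37 C, multiplexed CellTiter-Glo viability read by luminescence.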

[14] = qHTS assay to identify small molecule agonists of the TGF-beta/Smad signaling pathway (AID 1346859; active means well fitted activation curve with a large enough effect in the signal ratio in the repeat runs, not every such curve was filed as active; the % refers to the signal ratio; further: series mostly up to about 77 µM)
In short: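 HEK 293T cells stably carrying a beta-lactamase reporter driven by the Smad binding element were seeded overnight, exposed to DMSO-dissolved compounds for 5 hr at 37 C, 5% CO2, then loaded with FRET substrate for 2 hr at room temperature.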

[15] = biological target: Androgen receptor (Homo sapiens) (UniProt P10275); assay: qHTS assay to identify small molecule agonists of the androgen receptor (AR) signaling pathway in the presence of an antagonist (AID 1259381; calls by dose curve; further: nearly all actives have a fitted effect of over 15% in size)
In short: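 AR antagonist background: nilutamide 3.0uM final. Cell line: MDA-kb2, MMTV-driven luciferase, responsive to both AR and GR. Exposure 16hr, 37C, no CO2; ONE-Glo luminescence.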

[16] = qHTS assay to identify small molecule agonists of the estrogen receptor alpha (ER-alpha) signaling pathway in the presence of an antagonist - cell viability counter screen (AID 1259386);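 further: series mostly up to about 92 µM; cells exposed to compounds for 22 h at 37 °C before the viability read; nearly all actives have a fitted effect of over 30% in size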
In short: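 Steps: 5-day stripped-FBS culture; seed and incubate 24hr; add ICI-182,780 (10.0nM final); pin 15-point compound titration; incubate 22hr at 37C; add CellTiter-Fluor at 21hr; read fluorescence.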

[17] = qHTS assay to identify small molecule antagonists of the progesterone receptor (PR) signaling pathway - cell viability counter screen (AID 1346798); further: series mostly up to about 92 µM; nearly all actives have a fitted effect of over 50% in size
In short: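 PR-UAS-bla HEK293T cells in medium with 2% charcoal-stripped FBS were treated with compounds plus R5020 for 16 hr at 37C. Cell viability was then read by CellTiter-Glo luminescence after 30 min at room temperature in the same wells.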

[18] = biological target: Thyrotropin-releasing hormone receptor (Homo sapiens) (UniProt P34981); assay: qHTS assay to identify small molecule antagonists of the thyrotropin-releasing hormone receptor (TRHR) signaling pathway (AID 1346877; active means well fitted inhibition curve with a large enough effect in the repeat runs, not every such curve was filed as active; further: series mostly up to about 51 µM)
In short: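 Human TRHR in HEK293 cells; inhibition of the intracellular calcium rise triggered by 1 nM TRH was followed by fluorescence over 3 min. Compounds were run at 15 concentrations, three replicates each.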

[19] = qHTS assay to identify small molecule agonists of the progesterone receptor (PR) signaling pathway - cell viability counter screen (AID 1346799; calls by dose curve; further: nearly all actives have a fitted effect of over 45% in size)
In short: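 PR-UAS-bla HEK293T cells, 3,000 per well in medium with 2% charcoal-stripped FBS, were preincubated 6 hr at 37C, then exposed to compounds for 16 hr; viability was read as CellTiter-Glo luminescence after 30 min at room temperature.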
On the % scale 0 is the no-effect control and ±100 the full control effect.

Chain of Thyrotropin receptor (Homo sapiens) (P16473 whole entry, looked up): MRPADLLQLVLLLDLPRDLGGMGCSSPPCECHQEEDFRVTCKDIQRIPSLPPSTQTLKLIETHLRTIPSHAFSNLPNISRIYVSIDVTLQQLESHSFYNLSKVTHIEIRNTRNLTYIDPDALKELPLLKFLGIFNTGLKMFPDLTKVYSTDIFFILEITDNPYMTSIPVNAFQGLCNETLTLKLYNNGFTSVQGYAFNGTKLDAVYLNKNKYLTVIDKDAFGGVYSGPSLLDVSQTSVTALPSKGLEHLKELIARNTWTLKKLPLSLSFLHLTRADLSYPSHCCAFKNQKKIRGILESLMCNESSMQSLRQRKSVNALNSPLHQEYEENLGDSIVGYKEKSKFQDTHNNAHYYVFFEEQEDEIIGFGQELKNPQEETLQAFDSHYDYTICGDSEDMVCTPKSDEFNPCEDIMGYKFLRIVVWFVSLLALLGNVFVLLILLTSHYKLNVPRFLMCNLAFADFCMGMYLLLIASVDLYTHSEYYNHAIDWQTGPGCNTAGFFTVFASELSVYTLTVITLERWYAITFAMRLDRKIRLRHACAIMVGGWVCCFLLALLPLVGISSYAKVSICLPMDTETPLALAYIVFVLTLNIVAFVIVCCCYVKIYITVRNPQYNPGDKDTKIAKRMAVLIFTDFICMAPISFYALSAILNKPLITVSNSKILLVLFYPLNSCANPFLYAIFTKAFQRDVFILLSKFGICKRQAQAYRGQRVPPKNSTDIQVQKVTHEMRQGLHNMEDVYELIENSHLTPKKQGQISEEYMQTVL
Chain of Androgen receptor (Homo sapiens) (P10275 whole entry, looked up): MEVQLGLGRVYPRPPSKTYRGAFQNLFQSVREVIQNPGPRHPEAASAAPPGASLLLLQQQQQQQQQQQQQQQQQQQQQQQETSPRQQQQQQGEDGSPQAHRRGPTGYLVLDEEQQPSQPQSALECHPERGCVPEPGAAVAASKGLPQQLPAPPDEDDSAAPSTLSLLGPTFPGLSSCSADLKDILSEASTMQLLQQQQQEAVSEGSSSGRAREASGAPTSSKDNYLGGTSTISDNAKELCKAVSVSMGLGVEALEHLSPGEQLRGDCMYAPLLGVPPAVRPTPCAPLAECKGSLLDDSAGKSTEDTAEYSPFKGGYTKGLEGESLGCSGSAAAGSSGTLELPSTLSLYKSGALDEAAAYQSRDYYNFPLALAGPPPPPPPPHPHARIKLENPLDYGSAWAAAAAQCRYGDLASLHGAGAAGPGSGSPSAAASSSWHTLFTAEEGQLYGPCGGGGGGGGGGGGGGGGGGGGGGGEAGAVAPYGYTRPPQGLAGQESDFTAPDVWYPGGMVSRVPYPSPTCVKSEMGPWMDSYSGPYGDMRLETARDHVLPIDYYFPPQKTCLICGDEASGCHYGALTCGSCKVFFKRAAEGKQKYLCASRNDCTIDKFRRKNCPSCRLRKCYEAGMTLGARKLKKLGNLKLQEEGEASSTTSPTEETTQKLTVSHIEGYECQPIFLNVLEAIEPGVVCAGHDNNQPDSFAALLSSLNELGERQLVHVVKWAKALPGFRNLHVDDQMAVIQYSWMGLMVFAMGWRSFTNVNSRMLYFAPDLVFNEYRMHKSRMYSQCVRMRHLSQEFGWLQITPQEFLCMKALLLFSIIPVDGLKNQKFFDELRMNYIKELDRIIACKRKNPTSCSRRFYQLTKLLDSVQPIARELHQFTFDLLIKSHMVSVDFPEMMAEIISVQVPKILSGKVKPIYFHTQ
Chain of Estrogen receptor beta (Homo sapiens) (Q92731 whole entry, looked up): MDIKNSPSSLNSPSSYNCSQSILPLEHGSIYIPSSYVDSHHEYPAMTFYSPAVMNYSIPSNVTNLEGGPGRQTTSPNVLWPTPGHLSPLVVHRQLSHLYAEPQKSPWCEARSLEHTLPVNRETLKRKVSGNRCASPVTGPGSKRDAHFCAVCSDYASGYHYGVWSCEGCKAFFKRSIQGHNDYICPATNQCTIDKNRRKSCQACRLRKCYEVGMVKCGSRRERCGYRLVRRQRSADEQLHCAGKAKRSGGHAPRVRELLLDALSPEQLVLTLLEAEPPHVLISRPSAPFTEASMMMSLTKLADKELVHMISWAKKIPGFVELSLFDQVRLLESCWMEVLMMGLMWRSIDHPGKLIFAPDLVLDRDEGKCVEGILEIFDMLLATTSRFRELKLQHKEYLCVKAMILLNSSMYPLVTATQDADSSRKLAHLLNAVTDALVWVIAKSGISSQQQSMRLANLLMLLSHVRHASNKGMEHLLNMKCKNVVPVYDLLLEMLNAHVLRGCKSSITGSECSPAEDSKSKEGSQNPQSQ
Chain of Thyrotropin-releasing hormone receptor (Homo sapiens) (P34981 whole entry, looked up): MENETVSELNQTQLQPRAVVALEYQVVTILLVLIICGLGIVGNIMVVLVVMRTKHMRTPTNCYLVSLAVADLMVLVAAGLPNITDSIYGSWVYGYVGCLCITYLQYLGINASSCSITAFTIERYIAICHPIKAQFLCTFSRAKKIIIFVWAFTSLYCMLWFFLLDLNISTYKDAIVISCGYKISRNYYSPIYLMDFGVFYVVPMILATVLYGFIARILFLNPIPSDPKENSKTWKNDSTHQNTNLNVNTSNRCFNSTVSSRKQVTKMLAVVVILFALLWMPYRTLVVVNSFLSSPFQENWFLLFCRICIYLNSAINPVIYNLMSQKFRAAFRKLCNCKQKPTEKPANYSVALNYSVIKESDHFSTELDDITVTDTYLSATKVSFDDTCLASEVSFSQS
Chain of Estrogen receptor (Homo sapiens) (P03372 whole entry, looked up): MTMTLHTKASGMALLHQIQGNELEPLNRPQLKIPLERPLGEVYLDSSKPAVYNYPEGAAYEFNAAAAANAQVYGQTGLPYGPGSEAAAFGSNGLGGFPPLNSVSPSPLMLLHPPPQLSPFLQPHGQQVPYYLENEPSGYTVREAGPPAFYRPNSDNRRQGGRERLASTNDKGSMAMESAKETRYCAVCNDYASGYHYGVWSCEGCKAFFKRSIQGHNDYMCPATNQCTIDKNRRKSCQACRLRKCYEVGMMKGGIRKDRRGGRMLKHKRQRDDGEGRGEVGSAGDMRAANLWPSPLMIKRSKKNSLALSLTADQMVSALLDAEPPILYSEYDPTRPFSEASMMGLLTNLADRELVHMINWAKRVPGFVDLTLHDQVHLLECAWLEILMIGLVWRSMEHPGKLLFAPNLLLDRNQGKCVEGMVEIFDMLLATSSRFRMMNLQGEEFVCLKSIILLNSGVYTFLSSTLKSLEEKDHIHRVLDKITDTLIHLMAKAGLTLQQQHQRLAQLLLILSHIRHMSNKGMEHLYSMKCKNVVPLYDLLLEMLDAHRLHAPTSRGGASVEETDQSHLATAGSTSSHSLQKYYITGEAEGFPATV
Chain of Progesterone receptor (Homo sapiens) (P06401 whole entry, looked up): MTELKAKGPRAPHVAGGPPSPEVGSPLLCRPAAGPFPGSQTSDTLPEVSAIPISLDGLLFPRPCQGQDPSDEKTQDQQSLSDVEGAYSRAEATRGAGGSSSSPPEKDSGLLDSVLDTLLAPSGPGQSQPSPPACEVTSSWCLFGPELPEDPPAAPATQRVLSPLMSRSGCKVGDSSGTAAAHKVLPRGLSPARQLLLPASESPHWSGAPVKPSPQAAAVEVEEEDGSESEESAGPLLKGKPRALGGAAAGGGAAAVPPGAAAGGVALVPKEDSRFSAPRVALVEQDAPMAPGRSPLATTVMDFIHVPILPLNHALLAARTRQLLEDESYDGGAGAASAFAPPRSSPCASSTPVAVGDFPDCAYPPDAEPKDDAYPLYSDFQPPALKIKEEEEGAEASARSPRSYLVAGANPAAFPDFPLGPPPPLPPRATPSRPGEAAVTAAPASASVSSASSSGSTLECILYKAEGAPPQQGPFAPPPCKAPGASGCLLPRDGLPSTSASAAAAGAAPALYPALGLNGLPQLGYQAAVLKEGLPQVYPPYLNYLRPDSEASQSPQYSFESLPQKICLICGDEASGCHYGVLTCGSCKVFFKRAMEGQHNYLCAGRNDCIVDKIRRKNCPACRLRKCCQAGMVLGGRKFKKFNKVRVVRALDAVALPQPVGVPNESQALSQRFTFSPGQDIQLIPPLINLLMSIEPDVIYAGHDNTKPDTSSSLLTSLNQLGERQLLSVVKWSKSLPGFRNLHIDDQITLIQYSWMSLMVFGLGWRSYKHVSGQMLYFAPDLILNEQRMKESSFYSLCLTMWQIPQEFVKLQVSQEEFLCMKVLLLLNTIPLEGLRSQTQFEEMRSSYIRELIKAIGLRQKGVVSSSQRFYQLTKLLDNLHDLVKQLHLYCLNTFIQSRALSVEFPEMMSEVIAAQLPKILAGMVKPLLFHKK

CC(N)C(=O)OC(C)(C)Cc1ccc(Cl)cc1 (centres undefined)
inactive: outcome [1] | Potency [2] | outcome [3] | Potency [4] | Potency [5] | outcome [6] | outcome [7] | outcome [8] | outcome [9] | Potency [10] | Potency [11] | outcome [12] | outcome [13] | outcome [14]

CC(S)C(=O)NCC(=O)O (centres undefined)
inactive: outcome [1] | Potency [2] | outcome [3] | Potency [4] | Potency [5] | Potency [15] | outcome [6] | outcome [8] | outcome [9] | Potency [16] | Potency [10] | Potency [11] | Potency [17] | outcome [12] | outcome [13] | outcome [14] | outcome [18]

O=S(=O)(O)c1ccc2cc(O)c(S(=O)(=O)O)cc2c1
inactive: outcome [1] | Potency [2] | outcome [3] | Potency [4] | Potency [5] | outcome [6] | outcome [7] | outcome [8] | outcome [9] | Potency [10] | Potency [11] | Potency [17] | Potency [19] | outcome [12] | outcome [13] | outcome [14]

C[C@@H](Oc1ccc(CNC(=O)c2cccnc2Oc2ccc3c(c2)OCO3)c(F)c1)C(=O)O
inactive: outcome [1] | Potency [2] | outcome [3] | Potency [5] | outcome [6] | outcome [7] | Potency [16] | Potency [10] | Potency [11] | Potency [17] | Potency [19] | outcome [12] | outcome [13] | outcome [14] | outcome [18]

Cc1[nH]cnc1-c1ccc(Cl)cc1
inactive: outcome [1] | Potency [2] | Potency [4] | Potency [5] | Potency [15] | outcome [6] | outcome [7] | outcome [8] | outcome [9] | Potency [10] | Potency [17] | outcome [12] | outcome [13] | outcome [14] | outcome [18]

CC/C=C\CC1=C(C)CCC1=O
inactive: outcome [1] | Potency [2] | outcome [3] | Potency [4] | Potency [5] | Potency [15] | outcome [6] | outcome [8] | outcome [9] | Potency [10] | Potency [11] | Potency [17] | Potency [19] | outcome [12] | outcome [13] | outcome [18]

CC(C)=CCOC(=O)c1ccccc1
inactive: outcome [1] | Potency [2] | outcome [3] | Potency [4] | Potency [5] | outcome [6] | outcome [8] | Potency [16] | Potency [10] | Potency [11] | Potency [17] | Potency [19] | outcome [12] | outcome [13] | outcome [14] | outcome [18]

CC(CC=O)CCCC(C)(C)O (centres undefined)
inactive: outcome [1] | Potency [2] | Potency [4] | Potency [5] | Potency [15] | outcome [6] | outcome [7] | outcome [8] | outcome [9] | Potency [16] | Potency [11] | Potency [17] | outcome [12] | outcome [13] | outcome [14]

C=C(C)C(=O)OCCNC(C)(C)C
inactive: outcome [1] | Potency [2] | Potency [4] | Potency [5] | outcome [6] | outcome [8] | Potency [16] | Potency [10] | outcome [12] | outcome [13] | outcome [14] | outcome [18]

O=C1c2ccccc2C(=O)c2cc(S(=O)(=O)O)ccc21
inactive: outcome [1] | Potency [2] | Potency [4] | Potency [5] | outcome [6] | outcome [7] | outcome [8] | outcome [9] | Potency [16] | Potency [10] | Potency [11] | Potency [17] | Potency [19] | outcome [12] | outcome [13] | outcome [18]

COc1cc2c(cc1OC)C(=O)CC2
inactive: outcome [1] | Potency [2] | Potency [5] | Potency [15] | outcome [6] | outcome [7] | outcome [8] | outcome [9] | Potency [16] | Potency [10] | Potency [11] | Potency [17] | Potency [19] | outcome [12] | outcome [13] | outcome [14] | outcome [18]

CCCCCOC(=O)CCC
inactive: outcome [1] | Potency [2] | Potency [4] | Potency [5] | outcome [8] | Potency [10] | Potency [17] | Potency [19] | outcome [12] | outcome [13] | outcome [14]

C=Cc1ccccn1
inactive: outcome [1] | Potency [2] | Potency [4] | Potency [5] | outcome [6] | outcome [8] | outcome [9] | Potency [16] | Potency [10] | Potency [11] | Potency [17] | Potency [19] | outcome [12] | outcome [13] | outcome [14] | outcome [18]

O=C1c2ccccc2C(=O)C1c1ccccc1
inactive: outcome [1] | Potency [2] | Potency [4] | Potency [5] | outcome [7] | outcome [8] | outcome [9] | Potency [10] | Potency [11] | Potency [17] | Potency [19] | outcome [12] | outcome [13] | outcome [18]

CCCCCCCCC(=O)Cl
inactive: outcome [1] | Potency [2] | Potency [4] | Potency [5] | outcome [6] | outcome [7] | Potency [16] | Potency [10] | Potency [11] | Potency [17] | Potency [19] | outcome [12] | outcome [13] | outcome [14] | outcome [18]

COC(=O)C1CC(=O)C(C(=O)OC)CC1=O (centres undefined)
inactive: activity change [1] -2.11% [at 8.39 µM] | activity change, negative = inhibition [2] 0.93% [at 8.39 µM] | activity change, negative = cytotoxicity [4] 2.46% [at 8.39 µM] | activity change, negative = cytotoxicity [5] -5.74% [at 8.39 µM] | cAMP activity change [8] 2.64% [at 8.39 µM] | activity change, negative = inhibition [9] 0.232% [at 8.39 µM] | activity change, negative = cytotoxicity [16] 1.85% [at 8.39 µM] | activation [10] 15.8% [at 8.39 µM] | activity change, negative = inhibition [11] 5.34% [at 8.39 µM] | activity change, negative = cytotoxicity [17] 15.1% [at 8.39 µM] | viability change, negative = cytotoxic [12] -4.8% [at 6.97 µM] | activity change, negative = cytotoxicity [13] -0.722% [at 6.97 µM] | activation [14] 5.28% [at 6.97 µM] | activity, negative = inhibition [18] 1.02% [at 4.65 µM]
